Assay outcomes (PubChem BioAssay)
A selection: hits, their analogues and other compounds. The true share with any hit is near 0.33%.
FXIIa inh = inhibitors of human coagulation factor XIIa. P00748. inhibition, % at 10 µM. actives 0.2% (n = 33,000). AID 701. purified human FXIIa, AMC substrate fluorescence, 2 h; in the data active = inhibition above about 30%
FXIa inh = blocks human coagulation factor XIa activity; P03951; AID 687; actives 0.3% (n = 33,000); inhibition, % at 10 µM; purified human FXIa, fluorogenic AMC substrate cleavage;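 active = inhibition above 40% in the primary screen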
Target sequence (P03951 19-387 limits assumed): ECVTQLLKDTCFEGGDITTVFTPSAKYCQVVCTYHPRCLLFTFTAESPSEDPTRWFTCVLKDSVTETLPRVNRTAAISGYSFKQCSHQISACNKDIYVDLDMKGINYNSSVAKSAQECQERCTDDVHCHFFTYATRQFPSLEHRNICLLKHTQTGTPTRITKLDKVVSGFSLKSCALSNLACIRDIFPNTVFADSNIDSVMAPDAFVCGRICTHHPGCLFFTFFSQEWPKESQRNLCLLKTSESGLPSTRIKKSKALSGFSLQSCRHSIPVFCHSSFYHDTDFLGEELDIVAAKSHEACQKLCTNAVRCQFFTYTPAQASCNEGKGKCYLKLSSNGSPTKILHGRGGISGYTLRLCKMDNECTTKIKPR
Target sequence (P03951 388-625 limits assumed): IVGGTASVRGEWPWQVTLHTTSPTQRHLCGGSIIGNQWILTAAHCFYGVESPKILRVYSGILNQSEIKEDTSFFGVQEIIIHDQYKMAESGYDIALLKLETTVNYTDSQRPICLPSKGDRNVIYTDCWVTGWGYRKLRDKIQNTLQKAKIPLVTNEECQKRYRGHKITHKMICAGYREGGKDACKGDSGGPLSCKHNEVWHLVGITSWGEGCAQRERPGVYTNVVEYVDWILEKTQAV
Numbers stand for hits; n = inactive.

SMILES	FXIIa inh	FXIa inh
CCCN(CCC)C(C(=O)Nc1cccc(OC)c1)c1ccccc1 (stereo not drawn)	n	105
CCC(C)NS(=O)(=O)c1ccc(OCC(=O)N2CCCC2)cc1 (stereo not drawn)	n	n
CC(C)c1nc2ccc(NC(=O)C3CCCCC3)cc2[nH]1	n	104
COC(=O)C(Cc1c[nH]c2ccccc12)NC(C)=O (stereo not drawn)	n	103
CCOC(=O)N1CCN(C/C(C)=C/c2ccccc2)CC1	31	n
O=c1c(-c2cc3ccccc3o2)[n+]([O-])c2ccccc2n1OCc1ccccn1	n	40
Cc1c(O)ccc(C(=O)CN2C(=O)c3ccccc3C2=O)c1O	n	59
COc1ccc(-n2cnnc2SCC(=O)Nc2nc(C)c(Cl)cc2Cl)cc1	n	n
CCOc1ccc(S(=O)(=O)Nc2ccccn2)c2ccccc12	n	n
CCCCN1C(=O)c2ccc(C(=O)NC3=NCCS3)cc2C1=O	n	n
COc1ccccc1-n1cnnc1SCC(=O)Nc1nc(C)c(Cl)cc1Cl	n	43
OC(Cn1cncn1)(c1ccccc1)c1ccccc1	n	n
CC(C)[C@H](NC(=O)OC(C)(C)C)C(=O)N/N=C/c1cccc2nccnc12	n	n
COc1ccc(CCNC(=O)COC(=O)c2cnc(C)cn2)cc1	n	n
Cc1ccc(C2=N/C(=C\c3cccs3)C(=O)N2Nc2ccccc2)cc1	n	n
CCOC(=O)CCNC(C(=O)OCC)c1ccccc1 (stereo not drawn)	n	n
CN(c1ccc(C(=O)Nc2ccccc2C(=O)N2CCOCC2)cc1)S(C)(=O)=O	n	n
CCN(CC)CCNC(=O)C(C)c1nn(C)c(=O)c2ccccc12 (stereo not drawn)	n	42
COc1cc(/C=c2\sc3n(c2=O)CCCN=3)ccc1O	n	43
O=C(NC(C(=O)c1ccccc1)n1c(=O)cc[nH]c1=S)c1ccccc1 (stereo not drawn)	n	48
Cc1ccccc1CN(c1ccc(C(=O)N2CCc3ccccc3C2)cc1)S(C)(=O)=O	n	n
CCOC(=O)Cn1c(=O)c2c(nc(Br)n2Cc2ccccc2Cl)n(C)c1=O	n	n
Cc1ccc(OCC(=O)Nn2c(C)nc3ccccc3c2=O)c(C(C)C)c1	n	n
CCn1c(SCC(=O)c2[nH]c(C)c(C(C)=O)c2C)nnc1-c1ccccc1	n	41
COc1ccc(CCNC(=O)CSc2nnc(CNC(=O)c3ccccc3F)o2)cc1OC	n	n
SMILES	FXIIa inh	FXIa inh
COc1cc(/C=c2\sc3n(c2=O)C(c2ccccc2)C(c2ccccc2)=NN=3)ccc1O (stereo not drawn)	n	n
CCN(CC)C(=O)Oc1ccc2c(=O)c(-c3ccccc3)coc2c1	n	n
Cn1c(SCC(=O)NC2CCCCC2)nnc1-c1cccc(N)c1	n	40
CN(CCOc1ccccc1)c1ccc(S(=O)(=O)N2CCCCC2)cn1	n	41
CC(O)CNC(=O)c1ccc(-c2nn(C)c(=O)c3ccccc23)cc1 (stereo not drawn)	n	n
O=C1N=C(c2ccccc2)S/C1=C\c1cccs1	46	n
CC(C)CNS(=O)(=O)c1ccc2c(c1)OCCO2	n	n
Cc1ccc(N(C)C(=O)N2CCN(S(=O)(=O)c3c(C)cc(C)cc3C)CC2)cc1	n	n
COc1cccc(NC(=O)C(NCC2CCCCC2)c2ccccc2)c1 (stereo not drawn)	n	n
O=C(c1ccccn1)N(Cc1ccco1)C1(C(=O)NC2CCCC2)CCCCC1	n	n
Cc1cc(=O)n(CNC(=O)c2ccccc2)c(=S)[nH]1	n	n
O=C(Nc1ccccc1C(=O)N1CCOCC1)c1ccc(F)cc1	n	47
Cc1ccc(Cn2nc(C)c(NC(=O)C3(C)CC3(Br)Br)c2C)cc1 (stereo not drawn)	n	n
O=C(Oc1ccc2c3c(c(=O)oc2c1)CCC3)c1ccco1	54	n
COc1ccc(CN2CC(C(=O)NCc3ccc4c(c3)OCO4)CC2=O)cc1 (stereo not drawn)	n	n
O=C(Nc1ccc(-n2cnnn2)cc1)C1CCCCC1	n	n
Cc1cnc(C(=O)OCC(=O)NCc2ccccc2)cn1	n	41
CC1=C(C#N)c2nc(N)c(C#N)c(C)c2/C1=C\c1ccccc1	n	n
C=CCn1c(SCC(=O)c2ccc(Br)cc2)nnc1C(CC(C)C)NC(=O)c1cccs1 (stereo not drawn)	n	n
Cc1ccc(C(=O)NC(Cc2c[nH]c3ccccc23)C(=O)O)cc1 (stereo not drawn)	n	n
Cc1ccc(-c2csc(N3CCC(NS(=O)(=O)c4ccc5c(c4)OCCO5)CC3)n2)cc1	n	59
COc1ccc(-n2c(O)cnc2Nc2nc(C)cc(C)n2)cc1OC	n	n
CN(C)S(=O)(=O)c1ccc(S(=O)(=O)N2CCCC2)cc1	n	n
C=CCSC(=C(C#N)C#N)c1cc2c([nH]1)CCCC2	n	n
Cc1ccc(N(C(=O)c2ccccn2)C2(C(=O)NC3CCCC3)CCCCC2)cc1	n	42
SMILES	FXIIa inh	FXIa inh
O=C1CC(N(C(=O)c2ccco2)c2cccc(Cl)c2)C(=O)N1c1cccc(Cl)c1 (stereo not drawn)	n	n
COC(=O)c1ccc(COc2ccc3c4c(c(=O)oc3c2)CCC4)o1	n	n
Cc1cc(Cl)ccc1Oc1cccc(C(=O)/C(C#N)=C/N(C)C)c1	n	n
Cc1ccc2cc3c(nc2c1)N(Cc1ccco1)CC3	n	n
C=CCn1c(=O)c2c(nc(Br)n2Cc2ccccc2Cl)n(C)c1=O	n	46
CCOC(=O)CN1C(=O)c2ccccc2C1=O	n	n
Cc1[nH]n(-c2ccc([N+](=O)[O-])cc2)c(=O)c1N=Nc1nc2ccccc2s1	n	n
Cc1cccc(N2CCN(CC(=O)Nc3ccc(-n4cnnn4)cc3)CC2)c1C	n	41
O=c1c(-c2ccco2)[n+]([O-])c2ccccc2n1OCc1ccccc1	n	n
CCOc1ccccc1NC(=O)COn1nnc2ccccc21	n	n
O=C(Oc1ccc2c(=O)c(Cl)coc2c1)c1cccnc1	n	59
Cc1ccc(OCc2nnc(SCC(=O)NC3CCCCC3)n2C)cc1	n	n
COC(=O)[C@H](CC(C)C)NC(=O)NC1CCCCC1C (stereo partly drawn)	n	n
CC(=O)c1ccc(OC(=O)c2ccc(Br)o2)cc1	50	n
COc1ccc(CC(=O)NCc2ccc3c(c2)OCO3)cc1	n	53
COc1ccc(/C(C)=C(\C#N)C(=O)OC(C)C)cc1OC	n	n
COC(=O)c1ccccc1NC(=O)C1CC(=O)N(c2ccc(C)c(C)c2)C1 (stereo not drawn)	n	n
CCN(CC)c1nc2ccccc2nc1-n1nc(C)cc1C	n	n
CCCCS(=O)(=O)NC1=NCN(C2CCN(Cc3ccccc3)CC2)CN1	n	n
O=C(Nc1ccc2nc(-c3ccccn3)[nH]c2c1)C1CCCCC1	n	n
CCOC(=O)N1CCN(CC(=O)Nc2ccc(C)cc2)CC1	n	n
COc1ccc(OC)c(C2SCCN2S(=O)(=O)c2cccc(C(F)(F)F)c2)c1 (stereo not drawn)	n	n
COCCN=C1Sc2nc3c(C)cccc3cc2CN1Cc1ccco1	n	43
Cc1ccc(OC(=O)c2ccc(Br)o2)cc1	n	n
CCOC(=O)Cc1cn2c(=O)cc(CSCC(=O)Nc3ccc(C)c(C)c3)nc2s1	n	n
O=C(OCC#CCSc1nnc(-c2cccc3ccccc23)o1)c1ccco1	n	n
CCOC(=O)c1c(C)[nH]c(C)c1C(=O)CSc1nnc(-c2ccncc2)n1Cc1ccccc1	n	n
